PubChem BioAssay (NCATS)
Inconclusive results are not listed. A call without a number means that no potency is given here. Values without a mark were called inactive. Active and inactive are the calls of the source. Calls come from the whole dose curve; as a rule, active = well fitted activation curve with a large enough effect; inconclusive = small, poorly fitted or top-dose-only effect, or another doubt; inactive = no such curve, though single readings can be large or run the other way.

Each molecule was assayed against Rap guanine nucleotide exchange factor 3 (Homo sapiens) (UniProt O95398) (assay: Counterscreen qHTS for agonist of cAMP-regulated guanine nucleotide exchange factor 3 (EPAC1) (AID 1645889; note: nearly all actives have a fitted effect of over 40% in size)). Settings: EPAC1 Rap1B-BODIPY-GDP exchange, fluorescence; series mostly up to 154 µM.
Text: Assay Provider (PI): Xiaodong Cheng Ph.D. The University of Texas Medical Branch, […], TX MLPCN Grant: NS066510 In multi-cellular eukaryotic organisms, the effects of cAMP are transduced by two ubiquitously-expressed intracellular cAMP receptors, the classic protein kinase A/cAMP-dependent protein kinase (PKA/cAPK) and the more recently discovered exchange protein directly activated by cAMP/cAMP-regulated guanine nucleotide exchange factor (EPAC/cAMP-GEF). Both PKA and EPAC are ubiquitously expressed in all tissues, and an increase in intracellular cAMP levels will lead to the activation of both PKA and EPAC. Therefore, careful dissections of the individual role and relative contribution of EPAC and PKA within the overall cAMP signaling in various model systems are critical for further elucidating the mechanism of cAMP signaling. To date no EPAC-specific antagonists and agonist, as well as isoform-specific agonists have been reported, and developing EPAC-specific pharmacological probes to determine the physiological functions that EPAC play in the overall cAMP-mediated signaling remains a major challenge within the research field. Furthermore, identified regulators of EPAC may lead to new mechanism-based therapeutic strategies specifically targeting the EPAC / cAMP-signaling components as EPAC has been implicated to play important roles in major human pathological conditions such as diabetes, heart disease, and cancer. This qHTS will be used to screen the Molecular Libraries Small Molecule Repository (MLSMR) as a concentration-titration series using the NCGC unique quantitative screening (qHTS) platform to find activators for EPAC1. In addition, this assay will also be used as a counterscreen for the EPAC2 qHTS. This fluorescent based assay is developed and validated for EPAC1 that measures exchange using EPAC effector Rap1 complex with BODIPY-GDP, a GDP analog with a tethered fluorophores. Activators are identified by monitoring the change in fluorescence signal as the exchanged free BODIPY-GDP has a reduced fluorescence compared to Rap1-bound BODIPY-GDP. Increase in signal (activation) is the desired outcome for the EPAC1 agonist while no activity in this assay is desired for the EPAC2 agonist counterscreen. Reference: [1] de Rooij, J., Zwartkruis, F. J., Verheijen, M. H., Cool, R. H., Nijman, S. M., Wittinghofer, A., and Bos, J.L. (1998) Nature 396, 474-477. Kawasaki, H., Springett, G. M., Mochizuki, N., Toki, S., Nakaya, M., Matsuda, M., Housman, D. E., and Graybiel, A. M. (1998) Science 282, 2275-2279.
EPAC1 Counterscreen PROTOCOL TABLE SEQUENCE No. (e.g., 1, 2, 3, etc.); […] (e.g., Cells, Incubation, Reagent, etc.); VALUE and DESCRIPTION. 1. Reagent. 3 uL. [1x] 250 nM Rap1B-BODIPY-GDP, and 50 uM GDP. 2a. Compound. 23 nL. Control 6,572 uM cAMP (working concentration). 2b, 2c. Compound. 23 nL. Control activator and inhibitor; 234 - 30,000 uM cAMP and 16.4 - 10,000 uM. 2d. Compound. 46 nL. MLSMR follow-up library; 0.64 - 10,000 uM. 3. Time. 15 sec, 1000rpm. Centrifuge. 4. Time. 5 min. Incubation at room temperature. 5. Detector. Fluorescence. (Read 1), Ex/Em = 480 nm / 540 nm. 6. Time. 30 min. Incubation at room temperature. 7. Detector. Fluorescence. (Read 2), Ex/Em = 480 nm/ 540 nm. 8. Reagent. 1uL. Dispense either [4x] 10 uM cAMP or buffer. 9. Time. 15 sec, 1000 rpm. Centrifuge. 10. Time. 5 min. Incubation at room temperature. 11. Detector. Fluorescence. (Read 3), Ex/Em = 480 nm / 540 nm. 12. Time. 30 min. Incubation at room temperature. 13. Detector. Fluorescence. (Read 4), Ex/Em = 480 nm / 540 nm. NOTES (numbers refer to Sequence numbers above; values are from representative experiments) 1. Medium-binding black solid-bottom Greiner plates (789176-F). Dispense 3 uL of [1x] 250 nM Rap1B-BODIPY-GDP, and 50 uM GDP into columns 1 to 48. 2a. Control compound cAMP (6,572 uM, column 3, rows 1 to 32) single pin-transferred for a [final] of 50 uM. 2b. […]
Potency is the fitted concentration of half-maximal effect.

| SMILES | Potency | activation |
| --- | --- | --- |
| COc1ccc(C2CC(=O)c3c(O)cc(O)cc3O2)c(CC=C(C)C)c1OC (stereo not given) | inactive |  |
| CCC(=O)N(CCC1(c2ccccc2OC)CCOC(C(C)C)C1)Cc1ccco1 (stereo not given) |  | 10.9% [at 30.8 µM] |
| COc1cc(/C=C2\SC(=S)N(NC(=O)c3ccc(O)cc3)C2=O)ccc1O | inactive |  |
| C=Cc1ccc(Cn2nc(-c3ccccc3)ccc2=O)cc1 |  | 15.7% [at 30.8 µM] |
| O=C(Cc1c(F)cccc1Cl)Nc1ccc(S(=O)(=O)Nc2nccs2)cc1 |  | 17.6% [at 30.8 µM] |
| Cc1nc2c(C(=O)NCCC3=CCCCC3)c[nH]n2c(=O)c1Cl | inactive |  |
| COc1ccccc1CNC(=O)C1(C)CCN1Cc1ccc2ccccc2c1 (stereo not given) | inactive |  |
| O=C(Cn1ncc(Cl)c(Cl)c1=O)NC(=O)NC1CCCCC1 |  | 9.51% [at 30.8 µM] |
| CC(C)(C)C(=O)NC(Nc1cccc2cccnc12)C(Cl)(Cl)Cl (stereo not given) |  | 21.1% [at 30.8 µM] |
| CCC(CO)Oc1cc(NCc2ccc(C(C)(C)C)cc2)c2ncn(C(C)C)c2c1 (stereo not given) | inactive |  |
| Nc1cccc2c(O)cc(S(=O)(=O)O)cc12 | 79.4 µM (active) |  |
| CCCCN(Cc1ccccc1)C(=O)c1oc(=O)c2ccccc2c1-c1ccc(C)cc1 | inactive |  |
| Cc1nc(Nc2ccc(S(=O)(=O)N3CCCCC3C)cc2)c2nnn(Cc3ccccc3)c2n1 (stereo not given) | inactive |  |
| Cc1ccc(C(=O)NCCCNC(=O)c2ccc(Cl)cc2)cn1 | inactive |  |
| CCCC(=O)N=C1SC2CS(=O)(=O)CC2N1c1ccc(CC)cc1 (stereo not given) |  | -1.33% [at 30.8 µM] |
| O=C(CC(=O)NC1CCCCC1)N/N=C/c1ccc(Cl)cc1 | inactive |  |
| COc1cc(/C=C2\SC(=Nc3ccccc3)N(CCc3c[nH]c4ccccc34)C2=O)ccc1OC(C)C(=O)O (stereo not given) | inactive |  |
| O=C(Nc1nc2ccc(Cl)cc2s1)C1CCCO1 (stereo not given) |  | 15.7% [at 30.8 µM] |
| CC(=O)NC(c1ccc(Cl)cc1Cl)c1ccc2cccnc2c1O (stereo not given) | inactive |  |
| O=S(=O)(O)c1cccc(N=Nc2c(O)ccc3ccccc23)c1 | inactive |  |

| SMILES | Potency | activation |
| --- | --- | --- |
| O=C(Nc1cccnc1)c1c(O)c2cccc3c2n(c1=O)CC3 |  | 22.3% [at 30.8 µM] |
| C=CCn1c(SCC(=O)NC(N)=O)nnc1-c1cc2c(s1)CCC(CC)C2 (stereo not given) | inactive |  |
| NS(=O)(=O)c1cccc(Nc2nc3ccccc3nc2NS(=O)(=O)c2ccc(Cl)cc2)c1 | inactive |  |
| Cc1ccccc1OCC(=O)Nc1ccc(C(=O)OCc2cc(=O)n3c(C)csc3n2)cc1 | inactive |  |
| CCc1ccc([C@@H]2CC=C(C(=O)O)[C@H](c3ccc(Cl)cc3)N2S(=O)(=O)c2ccc(C)cc2)cc1 |  | 4.76% [at 30.8 µM] |
| CCOC(=O)c1ccc2c(c1)C1C=CCC1C(C(=O)OCC)N2 (stereo not given) |  | 32.7% [at 30.8 µM] |
| Cc1ccc([N+](=O)[O-])cc1S(=O)(=O)N1CCC(C)CC1 | inactive |  |
| Cc1c(N=Cc2cc(Br)cc(Br)c2O)cccc1C(=O)O |  | 3.4% [at 30.8 µM] |
| COc1ccc(S(=O)(=O)Nc2ncccc2C)c2ccccc12 | inactive |  |
| N#Cc1c(-c2ccc(Cl)cc2)cc(-c2cccs2)nc1SCC(=O)O | inactive |  |
| O=C(Cc1ccc(Br)cc1)N(Cc1ccccc1)c1ccccn1 | inactive |  |
| O=C1C=C(NCCc2cc(Br)c(O)c(Br)c2)C(=O)c2ncccc21 |  | 14.9% [at 30.8 µM] |
| Cc1ccc(N(Cc2cccs2)C(=O)c2ccco2)cc1 | inactive |  |
| O=C(O)C1=CC[C@@H](c2ccc(Cl)cc2)N(S(=O)(=O)c2ccc(Cl)cc2)[C@H]1c1ccc(Br)cc1 | inactive |  |
| COC1=C/C(=C/c2c(N)n3nc(-c4ccc(C)cc4)sc3nc2=O)C=CC1=O | inactive |  |
| O=C(Nc1ccncc1)c1cc2ccccc2cc1O | inactive |  |
| CCCN1C(=O)c2[nH]nc(-c3cccc(OC)c3)c2C1c1ccccn1 (stereo not given) | inactive |  |
| CCc1nc2c(OCc3ccc(C(=O)OC)cc3)cccn2c1N(C)C(=O)c1ccc(OC)cc1 |  | 20% [at 30.8 µM] |
| CCCC(=O)NC(c1ccc(C)cc1)c1ccc2cccnc2c1O (stereo not given) |  | 7.43% [at 30.8 µM] |
| N#Cc1c(Nc2ccccc2)sc(C(=O)c2ccccc2)c1N |  | 19.9% [at 30.8 µM] |
